Here are results for 36 compounds from PubChem BioAssay (NCATS).

Each structure is given as a SMILES string. Results filed as inconclusive are left out. A call without a number means that no potency is given here. A number with no mark means an inactive call. Activity calls are given as the source filed them. Calls come from the whole dose curve; as a rule, active = well fitted curve in the direction sought with a large enough effect; inconclusive = small, poorly fitted or top-dose-only effect, or another doubt; inactive = no such curve, though single readings can be large; an effect the other way counts as inactive or inconclusive.

The target in assay [1] is Calcium and integrin-binding protein 1 (Homo sapiens) (UniProt Q99828). The experiment in a line: Primary qHTS for Identification of Calcium Integrin Binding Protein 1 (CIB1) Competitor (AID 1508620).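 Note: GST tagged CIB1 binding a fluorescein labelled alphaIIb integrin peptide tracer; top concentration of the series differs between compounds.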 The method in brief: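 Fluorescence polarization competition: CIB1-GST (1 uM final) preincubated with compound 15 min at room temperature, then FITC-labeled alphaIIb peptide (100 nM final) added for another 15 min. Polarization read at Ex 480/Em 540.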
Sequence of Calcium and integrin-binding protein 1 (Homo sapiens) (Q99828 whole entry, looked up): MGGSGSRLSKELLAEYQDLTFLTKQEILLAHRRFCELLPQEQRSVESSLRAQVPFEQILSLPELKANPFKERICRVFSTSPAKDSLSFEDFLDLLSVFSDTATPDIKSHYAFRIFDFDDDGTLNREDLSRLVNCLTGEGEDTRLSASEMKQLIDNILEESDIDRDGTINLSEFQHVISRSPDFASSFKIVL
In general terms: Quantitative high-throughput screening tests each substance at several concentrations.

Assay [2] is described as follows: Primary qHTS for small molecule stabilizers of the endoplasmic reticulum resident proteome: Secreted ER Calcium Modulated Protein (SERCaMP) assay (AID 1508630). The method in brief: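 GLuc-SERCaMP-expressing SH-SY5Y cells, pretreated 16 h with compound, are challenged with thapsigargin to empty ER calcium stores; after 4 h, coelenterazine is added directly to the medium and luminescence is imaged.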

With `CC[C@@]1(O)C(=O)OCc2c1cc1n(c2=O)Cc2cc3cc(O)ccc3nc2-1`, in assay [1], the result was inactive. Also, the Potency entry in assay [2] was “inactive”.
In the case of `O=C(Nc1cc(C(F)(F)F)cc(C(F)(F)F)c1)c1cc(Cl)ccc1O`, the outcome in assay [1] was inactive. Moreover, in assay [2], the Potency result is “inactive”.
Consider `O=C(C=Cc1cccnc1)NCCCCC1CCN(C(=O)c2ccccc2)CC1`, for which the outcome in assay [1] was inactive. Moreover, the Potency result in assay [2] was “inactive”.
On to `O=c1[nH]c(=O)n(C2CCCO2)cc1F` (configuration not stated), for which the result in assay [1] was inactive. Moreover, the Potency entry in assay [2] was “inactive”.
For `CC(C)c1noc(N2CCC(COc3ccc(-c4ccc(S(C)(=O)=O)cc4)nc3)CC2)n1`, the result in assay [1] was inactive. Also, the Potency entry in assay [2] was “inactive”.
Regarding `CC(C)(C)NC(=O)[C@H]1CN(Cc2cccnc2)CCN1C[C@@H](O)C[C@@H](Cc1ccccc1)C(=O)N[C@H]1c2ccccc2C[C@H]1O`, the result in assay [1] was inactive. Besides, the Potency result in assay [2] was “inactive”.
Regarding `CC(C)[C@H](C(=O)Nc1ccc(C(=O)NO)cc1)c1ccccc1`, the outcome in assay [1] was inactive. The Potency entry in assay [2] was “inactive”.
In the case of `CCC1=C[C@@H]2CN(C1)Cc1c([nH]c3ccccc13)[C@@](C(=O)OC)(c1cc3c(cc1OC)N(C)[C@@H]1[C@@](O)(C(=O)OC)[C@H](OC(C)=O)[C@]4(CC)C=CCN5CC[C@]31[C@@H]54)C2`, in assay [1], the outcome was inactive. The Potency entry in assay [2] was “inactive”.
As to `Clc1ccc2ncc(-c3cccc(NC4CNC4)n3)n2c1`, the outcome in assay [1] was inactive. Moreover, in assay [2], the Potency result was “inactive”.
On to `CC(C)C[C@H](NC(=O)CNC(=O)c1cc(Cl)ccc1Cl)B(O)O`, for which the outcome in assay [1] was inactive. Besides, in assay [2], the Potency result is “inactive”.
As to `CN[C@H]1CCc2cc(OC)c(OC)c(OC)c2-c2ccc(OC)c(=O)cc21`, the result in assay [1] was inactive. Moreover, the Potency entry in assay [2] was “inactive”.
On to `CC1(C)CCC(c2ccc(Cl)cc2)=C(CN2CCN(c3ccc(C(=O)NS(=O)(=O)c4ccc(N[C@H](CCN5CCOCC5)CSc5ccccc5)c(S(=O)(=O)C(F)(F)F)c4)cc3)CC2)C1`, for which the result in assay [1] was inactive. Besides, the Potency entry in assay [2] was “inactive”.
Regarding `C=CC(=O)Nc1cc2c(Nc3ccc(F)c(Cl)c3)ncnc2cc1C#CC(C)(C)N1CCN(C)CC1`, the result in assay [1] was inactive. For the same compound, the Potency result in assay [2] was “inactive”.
Consider `C[C@]12CC[C@H](O)CC1=CCC1C2CC[C@]2(C)C(n3cnc4ccccc43)=CCC12` (some centres not stated), for which the outcome in assay [1] was inactive. Besides, in assay [2], the Potency result was “inactive”.
As to `C=C1C(=CC=C2CCCC3(C)[C@@H]([C@H](C)C=CC=CC(O)(CC)CC)CC[C@@H]23)C[C@@H](O)C[C@@H]1O` (some centres not stated), in assay [1], the outcome was inactive. The Potency result in assay [2] is “inactive”.
With `CC(O)C1C(=O)N2C(C(=O)O)=C(SC3CNC(C(=O)N(C)C)C3)C(C)C12` (configuration not stated), in assay [1], the outcome was inactive. The Potency result in assay [2] is “inactive”.
For `CCN1CCN(CC(=O)Nc2ccc(-c3cccc4c(=O)cc(N5CCOCC5)oc34)c3sc4ccccc4c23)CC1`, in assay [1], the result was inactive. The Potency entry in assay [2] was “inactive”.
As to `O=C(C=Cc1cccc(S(=O)(=O)Nc2ccccc2)c1)NO`, in assay [1], the outcome was inactive. In addition, the Potency entry in assay [2] is “inactive”.
`Cc1cn2cc(C(=O)N(C)CCO)cc(N[C@@H]3CCOc4cccc(C)c43)c2n1`: the result in assay [1] was inactive. Also, the Potency entry in assay [2] is “inactive”.
As for `Cc1ccc(C(N)=O)cc1Nc1nccc(-c2cn(C(C)C)c3cnccc23)n1`, the outcome in assay [1] was inactive. Moreover, in assay [2], the Potency result was “inactive”.
In the case of `CN(C)CC=CC(=O)Nc1cc2c(Nc3ccc(F)c(Cl)c3)ncnc2cc1O[C@H]1CCOC1`, the result in assay [1] was inactive. The Potency entry in assay [2] is “inactive”.
With `CC(C)(C)c1cc(NC(=O)Nc2ccc(-c3cn4c(n3)sc3cc(OCCN5CCOCC5)ccc34)cc2)no1`, the result in assay [1] was inactive. The Potency result in assay [2] was “inactive”.
`CCN1CCN(Cc2ccc(-c3cc4c(N[C@H](C)c5ccccc5)ncnc4[nH]3)cc2)CC1`: in assay [1], the result was inactive. In assay [2], the Potency result is “inactive”.
On to `C[C@@H](Oc1cc(-n2cnc3ccc(CN4CCN(C)CC4)cc32)sc1C(N)=O)c1ccccc1C(F)(F)F`, for which the result in assay [1] was inactive. The Potency entry in assay [2] was “inactive”.
For `Nc1ccn([C@@H]2O[C@H](CO)[C@H](O)C2(F)F)c(=O)n1`, the outcome in assay [1] was inactive. Besides, in assay [2], the Potency entry is “inactive”.
Consider `COC(=O)Nc1nc2ccc(C(=O)c3ccc(F)cc3)cc2[nH]1`, for which the result in assay [1] was inactive. Besides, the Potency entry in assay [2] was “inactive”.
Consider `O=C1CCC[C@@H]2[C@H]3CCC[N+]4([O-])CCC[C@@H](CN12)[C@@H]34` (some centres not stated), for which the result in assay [1] was inactive. The Potency entry in assay [2] was “inactive”.
Turning to `Cc1nc(N)ncc1-c1nc(N2CCOCC2)c2sc(C(C)(C)O)cc2n1`, the outcome in assay [1] was inactive. The Potency result in assay [2] is “inactive”.
`CN1CCN(c2cc(C(=O)Nc3ccc4c(c3)-c3c(c(C(N)=O)nn3-c3ccc(F)cc3)CC4)c(Cl)cn2)CC1`: in assay [1], the outcome was inactive. For the same compound, in assay [2], the Potency result was “inactive”.
On to `CC=CC1=C(C(=O)O)N2C(=O)[C@H](NC(=O)[C@H](N)c3ccc(O)cc3)[C@@H]2SC1`, for which the outcome in assay [1] was inactive. For the same compound, the Potency result in assay [2] is “inactive”.
With `c1cc(-c2cnn3cc(-c4ccc(OCCN5CCCCC5)cc4)cnc23)ccn1`, in assay [1], the result was inactive. The Potency result in assay [2] is “inactive”.
With `Cc1cc(C(=O)N2CCN(c3cccc(Cl)c3)CC2)n(-c2ccccc2)n1`, the result in assay [1] was inactive. In addition, the Potency result in assay [2] is “inactive”.
As for `COc1cc2ncn(-c3cc(OCc4ccccc4C(F)(F)F)c(C(N)=O)s3)c2cc1OC`, the result in assay [1] was inactive. For the same compound, the Potency entry in assay [2] is “inactive”.
For the compound `C[C@@H]1COC(Nc2ccc3ncnc(Nc4ccc(OCc5nccs5)c(Cl)c4)c3c2)=N1`, in assay [1], the result was inactive. In assay [2], the Potency entry was “inactive”.
Regarding `C1=CCOCc2cc(ccc2OCCN2CCCC2)Nc2nccc(n2)-c2cccc(c2)OCC1`, in assay [1], the result was inactive. In addition, the Potency entry in assay [2] was “inactive”.
For the compound `c1nc2nc(Nc3ccc(N4CCOCC4)cc3)nc(NC3CCCCC3)c2[nH]1`, the result in assay [1] was inactive. In addition, the Potency result in assay [2] was “inactive”.
